# From PubChem BioAssay (NCI)
# The panel holds about 83,000 compounds, 20% with a hit somewhere; the sample as a whole holds those more often.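 Treatment: one concentration, 48 hours, 96-well format. Scoring: percent growth, with anything below 10 considered active.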 A number with no mark means an inactive call. Active and inactive are the calls of the source.
# Columns and labels:
# Experiment in all cases: NCI-60 one-dose screen, 48 h (100 = growth as untreated, 0 = no growth, -100 = all killed)
# Details in all cases: 10 µM unless noted
# [1] = test system: SR leukemia
# [2] = test system: RPMI-8226 leukemia
# [3] = test system: OVCAR-8 ovarian
# [4] = test system: OVCAR-5 ovarian
# [5] = test system: OVCAR-4 ovarian
# [6] = test system: SK-OV-3 ovarian
# [7] = test system: IGROV1 ovarian
# [8] = test system: OVCAR-3 ovarian
# [9] = test system: HS 578T breast
# [10] = test system: NCI/ADR-RES ovarian
# [11] = test system: T-47D breast
# [12] = test system: BT-549 breast
# [13] = test system: MDA-MB-435 melanoma
# [14] = test system: SW-620 colon
# [15] = test system: MCF7 breast
# [16] = test system: HCT-116 colon
# [17] = test system: HCC-2998 colon
# [18] = test system: KM12 colon
Compound,growth [1],growth [2],growth [3],growth [4],growth [5],growth [6],growth [7],growth [8],growth [9],growth [10],growth [11],growth [12],growth [13],growth [14],growth [15],growth [16],growth [17],growth [18]
O=C(N(c1ccccc1)c1ccccc1)n1ccc2nc(Cl)nc(Cl)c21,54.4%,16.1%,63.2%,64.2%,63.3%,49.7%,68.5%,30%,42.2%,35.8%,34.2%,47.2%,37.9%,51.1%,32.5%,49.6%,91.5%,55.7%
O=C(O)c1ccc(NC(=O)c2ccc(-c3cccc([N+](=O)[O-])c3)o2)cc1,113%,101%,103%,106%,93.9%,98.8%,92.2%,102%,90.7%,98.5%,102%,107%,100%,96%,89.8%,105%,99.3%,99.5%
Cc1nn(-c2ccc(F)cc2)c2ncnc(Oc3ccc(NC(=O)Nc4ccc(Cl)c(C(F)(F)F)c4)cc3)c12,110%,98.7%,96.5%,99.3%,110%,92.6%,102%,114%,91%,98.5%,94.6%,111%,104%,100%,96.2%,102%,99.2%,108%
COc1ccc(C2CC(c3ccc(Cl)cc3)=NN2/C=C2\SC(=S)N(NC(=O)Cc3ccccc3Nc3c(Cl)cccc3Cl)C2=O)cc1 (stereo unspecified),16.8%,71.9%,23.3%,86.3%,74.7%,77.9%,38.9%,84.4%,75.6%,82%,49.5%,79%,89.3%,90%,74.1%,56.3%,90.4%,85.4%
COc1ccc(S(=O)(=O)N2CCCCC2)cc1NC(=O)c1[nH]c(C)c2c1CCCCC2=O,34.3%,10.1%,32.8%,48.4%,42%,19.7%,15.3%,23.5%,15.4%,28.3%,15.2%,50.1%,21.7%,54%,12.3%,17.6%,15.8%,24.9%
CC(O)CN(CC(C)O)c1ccc2c(c1)Cc1cc([N+](=O)[O-])ccc1-2 (stereo unspecified),62.5%,104%,118%,86.2%,112%,108%,55.6%,91.7%,95.8%,92.9%,109%,101%,98.7%,99%,99.2%,89.6%,95.1%,85.3%
COc1cc(-c2nn(-c3ccc(C)cc3)cc2C(=O)O)ccc1O,85.3%,90.9%,98.9%,113%,109%,94%,94.2%,93.4%,103%,94.5%,89.5%,103%,87.3%,103%,93.4%,99.7%,92.5%,64.7%
O=C(CN1CCCCC1)Nc1ccc2oc(=O)ccc2c1,84.4%,90.7%,97.8%,122%,120%,109%,102%,111%,97%,107%,103%,107%,113%,97.9%,96%,101%,110%,104%
O=C1c2cc3c(cc2-c2c1c1ccc(F)cc1c(=O)n2CCCNCCO)OCO3,-25.7% (active),-12.5% (active),-33% (active),-59.4% (active),-76.9% (active),-33.7% (active),-5.09% (active),-28.1% (active),3.15% (active),-13.8% (active),-17.7% (active),-20% (active),-71.5% (active),-41.5% (active),-65.5% (active),-43.1% (active),-65.7% (active),-29.9% (active)
COc1ccc(-c2nn(-c3ccc(Cl)cc3)cc2-c2nc3ccccc3[nH]2)cc1,80.3%,93.9%,105%,110%,88%,101%,71.4%,94%,93%,102%,87.9%,113%,97.7%,84.6%,74.3%,87%,109%,102%
Nc1n[nH]c2cc(F)c([C@@H]3Nc4ccc5[nH]ncc5c4[C@H]4C5CCC(C5)[C@@H]34)cc12 (stereo partly specified),9.53% (active),32.1%,19.5%,30.1%,32.1%,20.6%,15%,12.9%,-4.82% (active),-26.9% (active),97.6%,-7.74% (active),-15.3% (active),21.7%,16.3%,-29.3% (active),15.9%,1.62% (active)
Clc1ccc2nc3nc4ccc[nH]c4cc3c2c1,39.6%,65.5%,87.4%,127%,49.2%,98.1%,52.9%,83.1%,92.2%,88.3%,22%,97.7%,103%,102%,6.54% (active),96.9%,70.6%,63%
O=C1/C(=C/c2ccccc2)SC(=S)N1CCc1ccc(O)cc1,93.7%,95.5%,96.3%,103%,76.4%,85%,82.3%,97.4%,76.9%,99.3%,54.3%,106%,96.2%,95.6%,112%,95.9%,107%,87.8%
O=c1cc(CSc2nnc(-c3ccc(F)cc3)o2)c2ccc3ccccc3c2o1,94.1%,101%,96.4%,93%,108%,82.4%,101%,101%,95.5%,91.8%,100%,111%,106%,94.5%,93.5%,93.2%,95.4%,100%
COc1cc(/C=C/c2cc(/C=C/c3ccc(O)c(OC)c3)n(-c3c(Cl)cccc3Cl)c(=O)n2)ccc1O,4.12% (active),0.562% (active),7.53% (active),57.6%,56.3%,47.7%,33.5%,10.7%,36.3%,55.2%,24.1%,15.2%,4.57% (active),10.4%,13.7%,4.63% (active),41.8%,12.1%
Cc1cc(N2CCOCC2)nc(NCc2cc(Nc3ccnc4cc(Cl)ccc34)ccc2F)n1,-41.3% (active),-40.4% (active),-48.9% (active),-17.2% (active),3.65% (active),-40.8% (active),-14.1% (active),-94.2% (active),-14.2% (active),-56.9% (active),-34.9% (active),-37.7% (active),-79.5% (active),-69.9% (active),-55.9% (active),-78.4% (active),-69% (active),-61.9% (active)
O=C1c2ccccc2OC=C(c2ccccc2)N1CCCCNc1ccc(S(=O)(=O)Nc2ncccn2)cc1,78.9%,83.2%,92.2%,105%,106%,96.6%,104%,104%,92.8%,98.6%,88.8%,100%,105%,99.3%,93.7%,96.1%,111%,97.5%
